Structures can show the parent of a compound that is named as a salt. ± gives the uncertainty stated by the source.

The experiment deals with Caenorhabditis elegans N2. The experiment can be described thus: food intake (mean delta OD600 / animal over 72 h) with 50 uM loxapine co-treatment (OD600 units per animal); higher = more food eaten (less suppression of loxapine-induced hyperphagia). Particulars: first compound 33 µM, loxapine concentration 50 µM. How it is done:
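C. elegans N2 adults (FUDR-sterilised, day 1) in 96-well plates fed gamma-irradiated bacteria. Each library drug (MedChemExpress FDA-approved library) at 33 uM was combined with loxapine at 50 uM. Food intake was measured as bacterial clearance: the change in OD600 from day 1 to 72 h, normalised per animal (mean over 14-21 wells of about 10-12 worms). Drugs flagged for bacterial lysis or sickness were excluded by the authors.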
Turning to `CN(C)c1cc(NC(=O)CNC(C)(C)C)c(O)c2c1C[C@H]1C[C@H]3[C@H](N(C)C)C(O)=C(C(N)=O)C(=O)[C@@]3(O)C(O)=C1C2=O` [tigecycline] + CN1CCN(C2=Nc3ccccc3Oc3ccc(Cl)cc32)CC1 [loxapine], the food intake stood at 0.0234 ± 0.0019. To `NNc1nncc2ccccc12` [hydralazine (hydrochloride)] + CN1CCN(C2=Nc3ccccc3Oc3ccc(Cl)cc32)CC1 [loxapine] belongs 0.022 ± 0.017.

`C=CC[N+]1([C@H]2C[C@H]3[C@@H]4CC[C@H]5C[C@H](O)[C@@H](N6CCOCC6)C[C@]5(C)[C@H]4CC[C@]3(C)[C@H]2OC(C)=O)CCCC1` [rocuronium (bromide)] + CN1CCN(C2=Nc3ccccc3Oc3ccc(Cl)cc32)CC1 [loxapine]: the food intake was 0.0231 ± 0.0029.

As for `COC(=O)/C=C/C(=O)OC` [dimethyl fumarate] + CN1CCN(C2=Nc3ccccc3Oc3ccc(Cl)cc32)CC1 [loxapine], the food intake is 0.0218 ± 0.0043. To `CC1CNc2c(cccc2S(=O)(=O)N[C@@H](CCCNC(=N)N)C(=O)N2CC[C@@H](C)C[C@@H]2C(=O)O)C1` (stereo not given in full) [argatroban (monohydrate)] + CN1CCN(C2=Nc3ccccc3Oc3ccc(Cl)cc32)CC1 [loxapine] belongs 0.0229 ± 0.002; to `CN(CCOc1ccc(CC2SC(=O)NC2=O)cc1)c1ccccn1` (stereo not given) [rosiglitazone] + CN1CCN(C2=Nc3ccccc3Oc3ccc(Cl)cc32)CC1 [loxapine], 0.0226 ± 0.0041; to `Cn1c(=O)c2nc[nH]c2n(C)c1=O` [theophylline] + CN1CCN(C2=Nc3ccccc3Oc3ccc(Cl)cc32)CC1 [loxapine], 0.00971 ± 0.011. The value for `Cc1ncc([N+](=O)[O-])n1CC(C)O` (stereo not given) [secnidazole] + CN1CCN(C2=Nc3ccccc3Oc3ccc(Cl)cc32)CC1 [loxapine] was 0.0205 ± 0.0035; that for `COc1ccc2[nH]c([S@@+]([O-])Cc3ncc(C)c(OC)c3C)nc2c1` [Esomeprazole (magnesium trihydrate)] + CN1CCN(C2=Nc3ccccc3Oc3ccc(Cl)cc32)CC1 [loxapine] was 0.0226 ± 0.0041; that for `CC(=O)NCCCS(=O)(=O)O` [Acamprosate (calcium)] + CN1CCN(C2=Nc3ccccc3Oc3ccc(Cl)cc32)CC1 [loxapine] was 0.023 ± 0.0036. Take `O=C(c1cc(Cc2n[nH]c(=O)c3ccccc23)ccc1F)N1CCN(C(=O)C2CC2)CC1` [olaparib] + CN1CCN(C2=Nc3ccccc3Oc3ccc(Cl)cc32)CC1 [loxapine]: the food intake was 0.0205 ± 0.005. To `CC(=O)O[C@H]1Cc2ccccc2N(C(N)=O)c2ccccc21` [eslicarbazepine (acetate)] + CN1CCN(C2=Nc3ccccc3Oc3ccc(Cl)cc32)CC1 [loxapine] belongs 0.0232 ± 0.0043; to `O=c1n(CCCN2CCN(c3cccc(Cl)c3)CC2)nc2ccccn12` [trazodone (hydrochloride)] + CN1CCN(C2=Nc3ccccc3Oc3ccc(Cl)cc32)CC1 [loxapine], 0.0285 ± 0.035; to `COc1c(N2C[C@@H]3CCCN[C@@H]3C2)c(F)cc2c(=O)c(C(=O)O)cn(C3CC3)c12` [moxifloxacin (hydrochloride)] + CN1CCN(C2=Nc3ccccc3Oc3ccc(Cl)cc32)CC1 [loxapine], 0.0216 ± 0.0034. In the case of `O=NN(CCCl)C(=O)NC1CCCCC1` [Lomustine] + CN1CCN(C2=Nc3ccccc3Oc3ccc(Cl)cc32)CC1 [loxapine], the food intake worked out at 0.0248 ± 0.0039.

For `CC(C)Cc1ccc(C(C)C(=O)O)cc1` (stereo not given) [ibuprofen] + CN1CCN(C2=Nc3ccccc3Oc3ccc(Cl)cc32)CC1 [loxapine], the food intake is 0.0222 ± 0.0021. The value for `Nc1ccn([C@@H]2CS[C@H](CO)O2)c(=O)n1` [lamivudine] + CN1CCN(C2=Nc3ccccc3Oc3ccc(Cl)cc32)CC1 [loxapine] was 0.0212 ± 0.003. To `C[C@H]1c2cccc(O)c2C(=O)C2=C(O)[C@]3(O)C(=O)C(C(N)=O)=C(O)[C@@H](N(C)C)[C@@H]3[C@@H](O)[C@@H]21` [doxycycline] + CN1CCN(C2=Nc3ccccc3Oc3ccc(Cl)cc32)CC1 [loxapine] belongs 0.0161 ± 0.0037.

In the case of `CC(C)(C)C(=O)OCOC(=O)[C@@H]1N2C(=O)[C@@H](/N=C/N3CCCCCC3)[C@H]2SC1(C)C` [pivmecillinam (hydrochloride)] + CN1CCN(C2=Nc3ccccc3Oc3ccc(Cl)cc32)CC1 [loxapine], the food intake turned out to be 0.0244 ± 0.0027. To `NC(=O)c1ncn([C@@H]2O[C@H](CO)[C@@H](O)[C@H]2O)n1` [ribavirin] + CN1CCN(C2=Nc3ccccc3Oc3ccc(Cl)cc32)CC1 [loxapine] belongs 0.0212 ± 0.0037.

Turning to `CCN(CC)CCOC(=O)c1ccc(N)cc1` [procaine (hydrochloride)] + CN1CCN(C2=Nc3ccccc3Oc3ccc(Cl)cc32)CC1 [loxapine], the food intake worked out at 0.0224 ± 0.0034. To `CC(C(=O)O)c1ccc2c(c1)CC(=O)c1ccccc1S2` (stereo not given) [zaltoprofen] + CN1CCN(C2=Nc3ccccc3Oc3ccc(Cl)cc32)CC1 [loxapine] belongs 0.0216 ± 0.0032; to `CC(=O)OCC(CCn1cnc2cnc(N)nc21)COC(C)=O` [famciclovir] + CN1CCN(C2=Nc3ccccc3Oc3ccc(Cl)cc32)CC1 [loxapine], 0.0236 ± 0.0029. To `Fc1ccc([C@@H]2CCNC[C@H]2COc2ccc3c(c2)OCO3)cc1` [paroxetine (hydrochloride)] + CN1CCN(C2=Nc3ccccc3Oc3ccc(Cl)cc32)CC1 [loxapine] belongs 0.0221 ± 0.0043. To `C#C[C@]1(O)CC[C@H]2[C@@H]3CCc4cc(OC)ccc4[C@H]3CC[C@@]21C` [mestranol] + CN1CCN(C2=Nc3ccccc3Oc3ccc(Cl)cc32)CC1 [loxapine] belongs 0.0204 ± 0.0018. Regarding `Cc1cn([C@@H]2C[C@@H](O)[C@H](CO)O2)c(=O)[nH]c1=O` [telbivudine] + CN1CCN(C2=Nc3ccccc3Oc3ccc(Cl)cc32)CC1 [loxapine], the food intake turned out to be 0.0219 ± 0.0023.

As to `CC[C@H]1OC(=O)C[C@@H](O)[C@H](C)[C@@H](O[C@@H]2O[C@H](C)[C@@H](O[C@H]3C[C@@](C)(O)[C@@H](O)[C@H](C)O3)[C@H](N(C)C)[C@H]2O)[C@@H](CC=O)C[C@@H](C)C(=O)/C=C/C(C)=C/[C@@H]1CO[C@@H]1O[C@H](C)[C@@H](O)[C@@H](OC)[C@H]1OC` [Tylosin] + CN1CCN(C2=Nc3ccccc3Oc3ccc(Cl)cc32)CC1 [loxapine], the food intake was determined as 0.0219 ± 0.0051.

In the case of `Cc1cc(C2CCCCC2)n(O)c(=O)c1` [ciclopirox] + CN1CCN(C2=Nc3ccccc3Oc3ccc(Cl)cc32)CC1 [loxapine], the food intake worked out at 0.0218 ± 0.0041.

For the compound `O=C1NC(=O)C(c2ccccc2)(c2ccccc2)N1` [phenytoin] + CN1CCN(C2=Nc3ccccc3Oc3ccc(Cl)cc32)CC1 [loxapine], the food intake was determined as 0.0218 ± 0.0037.

On to `S=C=Nc1ccc(N=C=S)cc1` [p-Phenylene diisothiocyanate] + CN1CCN(C2=Nc3ccccc3Oc3ccc(Cl)cc32)CC1 [loxapine], for which the food intake is 0.0229 ± 0.0028.

Take `C#C[C@]1(O)CC[C@H]2[C@@H]3CCC4=CC(=O)CC[C@@H]4[C@H]3C(=C)C[C@@]21CC` [etonogestrel] + CN1CCN(C2=Nc3ccccc3Oc3ccc(Cl)cc32)CC1 [loxapine]: the food intake was 0.0244 ± 0.012.

As to `O=C(Nc1c(Cl)cncc1Cl)c1ccc(OC(F)F)c(OCC2CC2)c1` [roflumilast] + CN1CCN(C2=Nc3ccccc3Oc3ccc(Cl)cc32)CC1 [loxapine], the food intake came to 0.0214 ± 0.0055. For `O=c1[nH]c(=O)n([C@H]2C[C@H](O)[C@@H](CO)O2)cc1C(F)(F)F` [trifluorothymidine] + CN1CCN(C2=Nc3ccccc3Oc3ccc(Cl)cc32)CC1 [loxapine], the food intake is 0.0216 ± 0.0028.

With `CCOc1ccccc1OCCN[C@H](C)Cc1ccc(OC)c(S(N)(=O)=O)c1` [tamsulosin] + CN1CCN(C2=Nc3ccccc3Oc3ccc(Cl)cc32)CC1 [loxapine], the food intake turned out to be 0.022 ± 0.0032. To `N[C@@H]1CCCCN(c2c(F)cc3c(=O)c(C(=O)O)cn(C4CC4)c3c2Cl)C1` [besifloxacin (hydrochloride)] + CN1CCN(C2=Nc3ccccc3Oc3ccc(Cl)cc32)CC1 [loxapine] belongs 0.0227 ± 0.0056; to `CS(=O)(=O)c1ccc([C@@H](O)[C@@H](CO)NC(=O)C(Cl)Cl)cc1` [thiamphenicol] + CN1CCN(C2=Nc3ccccc3Oc3ccc(Cl)cc32)CC1 [loxapine], 0.0228 ± 0.0025. To `Nc1ccc(S(=O)(=O)c2ccc(N)cc2)cc1` [dapsone] + CN1CCN(C2=Nc3ccccc3Oc3ccc(Cl)cc32)CC1 [loxapine] belongs 0.0216 ± 0.006; to `Cc1[nH]c(=O)c(C#N)cc1-c1ccncc1` [milrinone] + CN1CCN(C2=Nc3ccccc3Oc3ccc(Cl)cc32)CC1 [loxapine], 0.0238 ± 0.0035.

As to `Cc1ccc(Nc2nccc(N(C)c3ccc4c(C)n(C)nc4c3)n2)cc1S(N)(=O)=O` [pazopanib (hydrochloride)] + CN1CCN(C2=Nc3ccccc3Oc3ccc(Cl)cc32)CC1 [loxapine], the food intake was 0.0206 ± 0.0053. The value for `C[C@@H]1CCN(C(=O)CC#N)C[C@@H]1N(C)c1ncnc2[nH]ccc12` [tofacitinib (citrate)] + CN1CCN(C2=Nc3ccccc3Oc3ccc(Cl)cc32)CC1 [loxapine] was 0.0227 ± 0.0047.

For the origin of these results see the supplement of paper PMC6288085.
